Assay results from the supplement of paper PMC12669032.

Experiments:
Assay in all cases: growth AUC relative to DMSO control (median of replicates) (fraction); higher = more growth (less inhibition), active = hit call of the paper
Conditions in all cases: 20 µM; 24 h;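 active = AUC reduced over 20% with Padj below 0.05 in at least 2 of 3 replicates; inactive = otherwise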
Akkermansia muciniphila = tested on: Akkermansia muciniphila
In short: (§1)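 Area under the growth curve was normalised to the plate median of solvent-only wells, or to row and column medians on the industrial chemical plate. Growth curves came from anaerobic gut bacterial monocultures in mGAM at 37 °C, seeded at OD600 0.05 with 20 µM compound (1% DMSO), and read at OD600 hourly for 24 h with the minimum OD set to 0. The value is the median of three biological replicates grown on separate days.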

Bacteroides caccae = tested on: Bacteroides caccae
In short: as §1

Bacteroides clarus = tested on: Bacteroides clarus
In short: as §1

Bacteroides dorei = tested on: Bacteroides dorei
In short: as §1

Bacteroides stercoris = tested on: Bacteroides stercoris
In short: as §1

[1] = tested on: Bacteroides thetaiotaomicron
In short: as §1

Bacteroides uniformis = tested on: Bacteroides uniformis
In short: as §1

[2] = tested on: Bifidobacterium longum subsp. longum
In short: as §1

Clostridium difficile = tested on: Clostridium difficile
In short: as §1

Collinsella aerofaciens = tested on: Collinsella aerofaciens
In short: as §1

Coprococcus comes = tested on: Coprococcus comes
In short: as §1

Escherichia coli ED1a = tested on: Escherichia coli ED1a
In short: as §1

Escherichia coli IAI1 = tested on: Escherichia coli IAI1
In short: as §1

Eubacterium rectale = tested on: Eubacterium rectale
In short: as §1

[3] = tested on: Fusobacterium nucleatum subsp. animalis
In short: as §1

Lactobacillus gasseri = tested on: Lactobacillus gasseri
In short: as §1

Lactobacillus paracasei = tested on: Lactobacillus paracasei
In short: as §1

Odoribacter splanchnicus = tested on: Odoribacter splanchnicus
In short: as §1

[4] = tested on: Parabacteroides distasonis
In short: as §1

Parabacteroides merdae = tested on: Parabacteroides merdae
In short: as §1

Measured: growth AUC

CC(C)(c1ccc(O)cc1)c1ccc(O)cc1
inactive: Akkermansia muciniphila 1.01 | Bacteroides caccae 1.07 | Bacteroides clarus 1.04 | Bacteroides dorei 1.01 | Bacteroides stercoris 1.14 | [1] 1.02 | Bacteroides uniformis 1.06 | [2] 1.06 | Clostridium difficile 1.08 | Collinsella aerofaciens 1.03 | Coprococcus comes 1.01 | Escherichia coli ED1a 0.994 | Escherichia coli IAI1 0.989 | Eubacterium rectale 1.04 | [3] 1.1 | Lactobacillus gasseri 1 | Lactobacillus paracasei 1.04 | Odoribacter splanchnicus 1.07 | [4] 1.38 | Parabacteroides merdae 1.07

CNC(=O)Sc1ccc(OS(C)(=O)=O)cc1
inactive: Akkermansia muciniphila 0.955 | Bacteroides caccae 1.02 | Bacteroides clarus 0.858 | Bacteroides dorei 0.925 | Bacteroides stercoris 0.77 | [1] 0.848 | Bacteroides uniformis 0.953 | [2] 0.847 | Clostridium difficile 0.96 | Collinsella aerofaciens 1.01 | Coprococcus comes 1.02 | Escherichia coli ED1a 1.01 | Escherichia coli IAI1 1.02 | Eubacterium rectale 1.54 | [3] 1.09 | Lactobacillus gasseri 0.933 | Lactobacillus paracasei 0.953 | Odoribacter splanchnicus 0.864 | [4] 0.817 | Parabacteroides merdae 0.938

Nc1ccc(S(=O)(=O)Nc2cnc3ccccc3n2)cc1
inactive: Akkermansia muciniphila 0.923 | Bacteroides caccae 1.01 | Bacteroides clarus 0.99 | Bacteroides dorei 1.02 | Bacteroides stercoris 1.01 | [1] 0.946 | Bacteroides uniformis 0.984 | [2] 1.12 | Clostridium difficile 0.975 | Collinsella aerofaciens 0.982 | Coprococcus comes 0.996 | Escherichia coli ED1a 1 | Escherichia coli IAI1 0.975 | Eubacterium rectale 0.983 | [3] 0.936 | Lactobacillus gasseri 1.03 | Lactobacillus paracasei 0.887 | Odoribacter splanchnicus 1.01 | [4] 1.01 | Parabacteroides merdae 0.97

CN(C)C(=O)Nc1cc(C(C)(C)C)on1
inactive: Akkermansia muciniphila 0.918 | Bacteroides caccae 1.01 | Bacteroides clarus 0.997 | Bacteroides dorei 1.01 | Bacteroides stercoris 0.998 | [1] 0.995 | Bacteroides uniformis 1.01 | [2] 1.01 | Clostridium difficile 0.987 | Collinsella aerofaciens 0.989 | Coprococcus comes 0.99 | Escherichia coli ED1a 0.997 | Escherichia coli IAI1 1.01 | Eubacterium rectale 0.949 | [3] 0.959 | Lactobacillus gasseri 1.06 | Lactobacillus paracasei 1 | Odoribacter splanchnicus 0.942 | [4] 1.01 | Parabacteroides merdae 1

CCN(CC)c1nc(C)cc(=O)[nH]1
inactive: Akkermansia muciniphila 1.08 | Bacteroides caccae 0.974 | Bacteroides clarus 1.03 | Bacteroides dorei 1.02 | Bacteroides stercoris 1.11 | [1] 0.996 | Bacteroides uniformis 0.961 | [2] 1.02 | Clostridium difficile 1.01 | Collinsella aerofaciens 1.01 | Coprococcus comes 1.04 | Escherichia coli ED1a 0.995 | Escherichia coli IAI1 0.998 | Eubacterium rectale 0.907 | [3] 1.06 | Lactobacillus gasseri 0.998 | Lactobacillus paracasei 0.989 | Odoribacter splanchnicus 1.03 | [4] 1 | Parabacteroides merdae 1

Oc1ccc2ccccc2c1N=Nc1ccccc1
inactive: Akkermansia muciniphila 1 | Bacteroides caccae 0.973 | Bacteroides clarus 1.01 | Bacteroides dorei 0.977 | Bacteroides stercoris 0.972 | [1] 1 | Bacteroides uniformis 1 | [2] 0.942 | Clostridium difficile 0.991 | Collinsella aerofaciens 0.917 | Coprococcus comes 0.858 | Escherichia coli ED1a 1.01 | Escherichia coli IAI1 1.01 | Eubacterium rectale 0.983 | [3] 1 | Lactobacillus gasseri 0.973 | Odoribacter splanchnicus 1.04 | [4] 0.905 | Parabacteroides merdae 1.05
active: Lactobacillus paracasei 0.733

O=C(O)CNC(=O)c1cnccc1C(F)(F)F
inactive: Akkermansia muciniphila 1.02 | Bacteroides caccae 1 | Bacteroides clarus 1.02 | Bacteroides dorei 0.976 | Bacteroides stercoris 1.07 | [1] 0.99 | Bacteroides uniformis 1.02 | [2] 1.06 | Clostridium difficile 0.924 | Collinsella aerofaciens 0.989 | Coprococcus comes 0.96 | Escherichia coli ED1a 1.03 | Escherichia coli IAI1 1.02 | Eubacterium rectale 1.01 | [3] 1.14 | Lactobacillus gasseri 0.903 | Lactobacillus paracasei 1.11 | Odoribacter splanchnicus 1.02 | [4] 1.03 | Parabacteroides merdae 0.992

CN(C)C=O
inactive: Akkermansia muciniphila 1.08 | Bacteroides caccae 0.991 | Bacteroides clarus 1.05 | Bacteroides dorei 0.936 | Bacteroides stercoris 1.05 | [1] 1.01 | Bacteroides uniformis 1.05 | [2] 1.13 | Clostridium difficile 0.999 | Collinsella aerofaciens 1.01 | Coprococcus comes 1.04 | Escherichia coli ED1a 1.03 | Escherichia coli IAI1 1.03 | Eubacterium rectale 0.998 | [3] 1.11 | Lactobacillus gasseri 1.01 | Lactobacillus paracasei 1.03 | Odoribacter splanchnicus 1.05 | [4] 0.998 | Parabacteroides merdae 1.02

O=C(O)COc1cccc(Cl)c1Cl
inactive: Akkermansia muciniphila 0.919 | Bacteroides caccae 0.947 | Bacteroides clarus 0.971 | Bacteroides dorei 0.962 | Bacteroides stercoris 1.02 | [1] 0.993 | Bacteroides uniformis 0.997 | [2] 0.989 | Clostridium difficile 1 | Collinsella aerofaciens 0.992 | Coprococcus comes 1.01 | Escherichia coli ED1a 0.987 | Escherichia coli IAI1 1.01 | Eubacterium rectale 1.04 | [3] 1.12 | Lactobacillus gasseri 1.11 | Lactobacillus paracasei 0.898 | Odoribacter splanchnicus 0.92 | [4] 0.994 | Parabacteroides merdae 0.986

CCNc1nc(NC(C)CC)nc(OC)n1 (stereo not given)
inactive: Akkermansia muciniphila 1.08 | Bacteroides caccae 1.02 | Bacteroides clarus 1 | Bacteroides dorei 1.02 | Bacteroides stercoris 1.29 | [1] 0.977 | Bacteroides uniformis 0.979 | [2] 0.986 | Clostridium difficile 1.03 | Collinsella aerofaciens 1.13 | Coprococcus comes 1.02 | Escherichia coli ED1a 0.992 | Escherichia coli IAI1 0.994 | Eubacterium rectale 0.961 | [3] 1.05 | Lactobacillus gasseri 1.11 | Lactobacillus paracasei 1.12 | Odoribacter splanchnicus 1 | [4] 0.996 | Parabacteroides merdae 1.02

COC(=O)[C@@H](C)Oc1ccc(Oc2ncc(C(F)(F)F)cc2Cl)cc1
inactive: Akkermansia muciniphila 1.04 | Bacteroides caccae 0.831 | Bacteroides clarus 1.01 | Bacteroides dorei 0.984 | Bacteroides stercoris 1.16 | [1] 0.963 | Bacteroides uniformis 0.907 | [2] 0.976 | Clostridium difficile 1.05 | Collinsella aerofaciens 0.981 | Coprococcus comes 1.02 | Escherichia coli ED1a 1.02 | Escherichia coli IAI1 1.01 | Eubacterium rectale 1.05 | [3] 1.06 | Lactobacillus gasseri 0.889 | Lactobacillus paracasei 1.04 | Odoribacter splanchnicus 0.946 | [4] 0.913 | Parabacteroides merdae 1.01

O=C(O)Cc1c[nH]c2ccccc12
inactive: Akkermansia muciniphila 0.904 | Bacteroides caccae 0.973 | Bacteroides clarus 0.976 | Bacteroides dorei 1.03 | Bacteroides stercoris 1.02 | [1] 0.98 | Bacteroides uniformis 1.01 | [2] 1.01 | Clostridium difficile 1 | Collinsella aerofaciens 0.984 | Coprococcus comes 1.03 | Escherichia coli ED1a 1 | Escherichia coli IAI1 1.02 | Eubacterium rectale 1.02 | [3] 1.02 | Lactobacillus gasseri 1.22 | Lactobacillus paracasei 1.06 | Odoribacter splanchnicus 0.983 | [4] 1.02 | Parabacteroides merdae 1.02

O=C1NCC[n+]2ccccc21.[Br-]
inactive: Akkermansia muciniphila 1.13 | Bacteroides caccae 0.985 | Bacteroides clarus 1.01 | Bacteroides dorei 0.761 | Bacteroides stercoris 0.984 | [1] 0.972 | Bacteroides uniformis 1.02 | [2] 0.972 | Clostridium difficile 1.01 | Collinsella aerofaciens 0.97 | Coprococcus comes 1.02 | Escherichia coli ED1a 0.966 | Escherichia coli IAI1 0.978 | Eubacterium rectale 1.07 | [3] 0.908 | Lactobacillus gasseri 0.882 | Lactobacillus paracasei 0.961 | Odoribacter splanchnicus 0.968 | [4] 0.923 | Parabacteroides merdae 0.972

CCOC(=O)Cc1[nH]nc2ccc(Cl)cc12
inactive: Akkermansia muciniphila 0.921 | Bacteroides caccae 1.01 | Bacteroides clarus 1.01 | Bacteroides dorei 0.996 | Bacteroides stercoris 1.15 | [1] 1.01 | Bacteroides uniformis 1.01 | [2] 0.989 | Clostridium difficile 1 | Collinsella aerofaciens 0.969 | Coprococcus comes 0.976 | Escherichia coli ED1a 1.02 | Escherichia coli IAI1 1 | Eubacterium rectale 1.03 | [3] 1.08 | Lactobacillus gasseri 1.02 | Lactobacillus paracasei 0.917 | Odoribacter splanchnicus 1.08 | [4] 0.983 | Parabacteroides merdae 1.03

COc1cccc(N(C)C(=S)Oc2cccc(C(C)(C)C)c2)n1
inactive: Akkermansia muciniphila 0.871 | Bacteroides caccae 0.93 | Bacteroides clarus 0.921 | Bacteroides dorei 1.06 | Bacteroides stercoris 0.839 | [1] 1.01 | Bacteroides uniformis 1.01 | [2] 0.895 | Clostridium difficile 1.09 | Collinsella aerofaciens 0.97 | Coprococcus comes 0.954 | Escherichia coli ED1a 0.997 | Escherichia coli IAI1 0.982 | Eubacterium rectale 0.896 | [3] 0.971 | Lactobacillus gasseri 1.06 | Lactobacillus paracasei 0.707 | Odoribacter splanchnicus 1.11 | [4] 0.951 | Parabacteroides merdae 0.933

CCCCOCCOC(=O)COc1ccc(Cl)cc1Cl
active: [4] 0.721
inactive: Akkermansia muciniphila 1.09 | Bacteroides caccae 0.966 | Bacteroides clarus 0.991 | Bacteroides dorei 0.867 | Bacteroides stercoris 0.952 | [1] 0.98 | Bacteroides uniformis 0.93 | [2] 0.984 | Clostridium difficile 0.993 | Collinsella aerofaciens 0.96 | Coprococcus comes 0.982 | Escherichia coli ED1a 0.983 | Escherichia coli IAI1 0.983 | Eubacterium rectale 1.1 | [3] 0.92 | Lactobacillus gasseri 0.88 | Lactobacillus paracasei 0.962 | Odoribacter splanchnicus 0.97 | Parabacteroides merdae 0.954

CC(C)OC(=O)N[C@H](C(=O)N[C@H](C)c1nc2ccc(F)cc2s1)C(C)C
inactive: Akkermansia muciniphila 1.17 | Bacteroides caccae 0.963 | Bacteroides clarus 0.997 | Bacteroides dorei 0.934 | Bacteroides stercoris 0.982 | [1] 1.01 | Bacteroides uniformis 0.93 | [2] 1.06 | Clostridium difficile 0.942 | Collinsella aerofaciens 0.964 | Coprococcus comes 1.06 | Escherichia coli ED1a 0.989 | Escherichia coli IAI1 1 | Eubacterium rectale 1.13 | [3] 1.16 | Lactobacillus gasseri 0.859 | Lactobacillus paracasei 1.03 | Odoribacter splanchnicus 1.02 | [4] 0.847 | Parabacteroides merdae 1
